iPSC survival up: enhancers of human iPSC single-cell survival; hiPSC single-cell survival, ATPlite luminescence; 100% = ROCK inhibitor wells, 0% = DMSO; survival enhancement, % at 20 µM; 360,000 tested, 0.044% active; AID 602274; in the data active = survival enhancement above about 18%;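 note: cells exposed to compounds for 16 hours before the ATP read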
ABCB6 inh MLPCN: human ABCB6 transporter inhibition. 360,000 tested, 0.19% active. Q9NP58. K562-ABCB6 porphyrin accumulation, flow cytometry, 1 h; hits give low values. AID 602162. fluorescence ratio to DMSO, % at 10 µM;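 active = fluorescence ratio to DMSO below 75%, the collection mean minus 3 SD; inconclusive = too few cells collected in the well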;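 note: signal is porphyrin accumulated inside mitochondria; 100% equals median channel fluorescence of DMSO control wells; lower ratio means ABCB6 inhibition with less porphyrin fluorescence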
Target sequence (Q9NP58 whole entry, looked up): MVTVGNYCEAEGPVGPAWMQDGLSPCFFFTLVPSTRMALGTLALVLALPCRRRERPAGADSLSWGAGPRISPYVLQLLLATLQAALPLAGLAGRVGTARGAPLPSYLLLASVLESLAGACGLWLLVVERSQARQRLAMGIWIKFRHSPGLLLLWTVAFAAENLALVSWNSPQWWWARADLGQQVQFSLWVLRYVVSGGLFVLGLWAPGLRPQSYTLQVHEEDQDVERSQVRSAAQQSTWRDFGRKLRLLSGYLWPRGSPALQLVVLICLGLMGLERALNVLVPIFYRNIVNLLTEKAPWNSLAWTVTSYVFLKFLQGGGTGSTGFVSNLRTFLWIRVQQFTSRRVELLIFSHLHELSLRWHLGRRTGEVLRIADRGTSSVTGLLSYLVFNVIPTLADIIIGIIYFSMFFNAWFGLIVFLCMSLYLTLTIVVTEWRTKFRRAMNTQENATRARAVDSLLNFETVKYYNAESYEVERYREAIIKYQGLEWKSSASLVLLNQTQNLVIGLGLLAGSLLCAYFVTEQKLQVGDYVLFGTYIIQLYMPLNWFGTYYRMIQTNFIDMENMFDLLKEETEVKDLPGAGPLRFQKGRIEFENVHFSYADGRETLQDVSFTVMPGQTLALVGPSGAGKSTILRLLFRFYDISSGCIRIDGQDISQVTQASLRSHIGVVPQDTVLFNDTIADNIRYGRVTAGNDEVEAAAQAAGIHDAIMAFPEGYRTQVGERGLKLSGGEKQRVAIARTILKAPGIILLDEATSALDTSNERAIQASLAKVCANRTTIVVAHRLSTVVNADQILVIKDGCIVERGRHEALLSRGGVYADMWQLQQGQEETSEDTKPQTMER
INS-1E GSIS act: primary screen for activators of insulin secretion dependent on glucose, INS-1E cells, GLuc reporter luminescence; INS-1E GLuc reporter insulin secretion, 2-3 h; activation, % at 16.6 µM; 370,000 tested, 0.61% active;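 active = lowest replicate activation of at least 40%, so every replicate reaches that level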;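 note: 0% = median of neutral control wells and 100% = median of IBMX positive control wells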
ARNT TACC3 PPI: ARNT/TACC3 interaction disruption | Q9Y6A5 | AlphaScreen His-ARNT PAS-B/GST-TACC3 binding, luminescence; TACC3 fragment carries E629A point mutation | inhibition, % at 9.99 µM | 390,000 tested, 0.66% active | AID 623870;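 active = mean inhibition of replicates at least 50% and at least half of replicates each reaching 50%; inconclusive = half or more replicates reach 50% but mean below 50%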;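 note: 0% = complete ARNT plus TACC3 wells and 100% = ARNT alone without TACC3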
CendR NRP1 mod: modulators of CendR peptide binding to human neuropilin-1; AID 602438; FAM-RPARPAR peptide binding to NRP-1, fluorescence polarization; inhibition, % at 25 µM; O14786; 360,000 tested, 0.85% active;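 active = inhibition or corrected inhibition above about 18%, plus a signal ratio from 0.5 to 1.5, limit read from the data, passing the limit was not always enough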
Active calls of the source: *; ? = inconclusive; . = not tested or not shown. Compounds with a hit are over-represented: about 1.8% of the library has one in this group of screens.

SMILES | iPSC survival up | ABCB6 inh MLPCN | INS-1E GSIS act | ARNT TACC3 PPI | CendR NRP1 mod
C[C@@H]1CN([C@H](C)CO)C(=O)c2cc(-c3ccncc3)cnc2O[C@@H]1CN(C)C(=O)C1CCC1 | . | . | 17 | . | .
CCOC(=O)c1ccc2ncc(C(=O)OCC)c(NCCN(C)C)c2c1 | 2 | 96 | . | -4 | 60*
CCC(=O)Nc1ccc2c(c1)OC[C@@H](C)N(C(=O)c1ccc(F)cc1)C[C@@H](C)[C@@H](OC)CN(C)C2=O | . | . | -17 | 2 | .
CC1CCN(S(=O)(=O)c2ccc(C(=O)OCc3ccc4c(c3)OCO4)cc2)CC1 | 2 | 105 | 142* | 3 | -2
C#CCOCCOCCOCCNc1nc(N2CCN(C(=O)[C@H](CCCCN)n3cc([C@@H](N)C(C)CC)nn3)CC2)nc(N2CCN(C(=O)[C@H](Cc3ccc(O)cc3)n3cc([C@@H](N)CC(C)C)nn3)CC2)n1 (some centres undefined) | 0 | 97 | 16 | 30* | 1
C=C(CN(C)C)C(=O)c1cc(C)ccc1C | 0 | 875 | 90* | -4 | 0
CCOC(=O)Cc1c(C)c2c(C)[nH]nc2oc1=O | 2 | 100 | . | -2 | 43*
CCOC(=O)C1=C(COC(=O)/C=C/c2ccc(Cl)cc2)NC(=O)NC1C (centres undefined) | -1 | 104 | 37 | -6 | 10
O=C(Nc1ccccc1)N1CC(=O)N2[C@H](CO)[C@H](c3ccc(C#CC4CC4)cc3)[C@H]2C1 | . | . | -23 | . | .
CCC(=O)N1Cc2cc(C(=O)NCCOC)nc(-c3cccc(-c4ccc(C#N)cc4)c3)c2[C@@H]1CCO | . | . | 3 | . | .
C#CCOCCOCCOCCNc1nc(N2CCN(C(=O)[C@H](CCCCN)n3cc([C@@H](N)CC(C)C)nn3)CC2)nc(N2CCN(C(=O)[C@H](Cc3cc4ccccc4[nH]3)n3cc([C@@H](N)Cc4ccc(O)cc4)nn3)CC2)n1 | -1 | 100 | . | 46* | -1
COCCNC(=S)N(CCO)Cc1cc2cc3c(cc2[nH]c1=O)OCCO3 | 0 | 105 | 7 | 49* | 0
Cc1ccc(S(=O)(=O)n2nc(OC(=O)c3ccccc3C)cc2N)cc1 | 1 | 100 | -15 | -10 | -6
COc1ccc(CSc2nnc(C)n2N)cc1Br | 1 | 106 | . | -2 | -7
S=C(NCc1ccccn1)NN=Cc1ccccn1 | -3 | 94 | . | 58* | 7
CCOC(=O)C1=C(c2ccccc2)OC(N)=C(C#N)C1C(C)C (centres undefined) | -1 | 119 | . | 0 | 50*
O=C(C[C@@H]1CC[C@H]2[C@@H](COC[C@@H](O)CN2C(=O)c2ccncc2)O1)NCc1cccc(F)c1 | . | . | 2 | 10 | .
O=c1[nH]c(/C=C\c2ccc(O)c(O)c2)nc(O)c1[N+](=O)[O-] | 0 | 98 | -4 | 37* | 30
CC(=O)Nc1ccc2c(c1)C(=O)c1ccccc1C2=O | -2 | 101 | -3 | 2 | 16
S=C(NCc1ccccc1)Nc1ccc2cn[nH]c2c1 | 2 | 95 | 40* | -3 | 4
O=C(N[C@@H]1CCC(=O)N(CC[C@H](Sc2ccc(Br)cc2)c2ccccc2)CC1)OCc1ccccc1 | -1 | 97 | . | -3 | 20*
C[C@@H]1CN([C@H](C)CO)C(=O)c2cc(NS(=O)(=O)c3cn(C)cn3)ccc2O[C@@H](C)CCCCO[C@@H]1CN(C)S(=O)(=O)c1cn(C)cn1 | . | . | 30 | -13 | .
CO[C@@H]1CN(C)C(=O)c2cc(NC(=O)c3ccno3)ccc2OC[C@@H](C)N(S(C)(=O)=O)C[C@H]1C | . | . | 2 | -8 | .
O=C(O)CCCNc1cc(N2CCN(C(=O)c3ccco3)CC2)c2noc3c2c1C(=O)c1ccccc1-3 | -1 | 104 | -5 | 46* | -181
CCNC(=O)[C@@H]1[C@@H](CO)[C@@H]2Cn3c(ccc(-c4ccccc4)c3=O)[C@@H]2N1Cc1ccccn1 | . | . | 20 | 43* | .
SMILES | iPSC survival up | ABCB6 inh MLPCN | INS-1E GSIS act | ARNT TACC3 PPI | CendR NRP1 mod
Cc1ccc(-c2cc([C@H]3[C@@H]4C=CCC[C@@]4(C)C(=O)N3Cc3ccccc3)ccc2F)cc1 | -3 | 92 | 15 | -3 | 6
FC(F)(F)CN1C[C@@H]2C(c3ccc(Br)cc3)[C@H](C1)N2CC(F)(F)F (some centres undefined) | . | . | -9 | . | .
Oc1c(Br)cc(Br)cc1/C=N/NC(=S)N[C@H]1CC2C=CC1C2 (some centres undefined) | 0 | 101 | -2 | 12 | -8
Clc1ccc(C(c2ccccc2)N2CCNCC2)cc1 (centres undefined) | -4 | 92 | -12 | -2 | -9
CCOc1ncccc1C(=O)NNC(=O)c1ccccc1-n1cccc1 | 0 | 99 | 54* | -12 | 3
CCOC(=O)/C(=C/C=C1\Sc2cc(OCC)c(OCC)cc2N1CC)C(C)=O | 1 | 153 | 2 | 51* | 133
COc1ccc(NC(=O)C2Cc3c(-c4cccc(C(C)=O)c4)ccnc3O2)cc1OC (centres undefined) | 0 | 90 | -42 | . | -3
CC(C)n1c(NCc2ccc(N(C)C)cc2)nc2ccccc21 | -1 | 98 | . | -10 | 29*
CN1CCN(C(=O)C[C@@H]2CC[C@H](NC(=O)c3ccc4c(c3)OCO4)[C@@H](CO)O2)CC1 | . | . | 11 | 1 | .
CCOC(=O)c1ccc(NC(=O)C(C)N2C(=O)c3ccccc3C2=O)cc1 (centres undefined) | 0 | 96 | 5 | 1 | -19
CCC(=O)N1C[C@@H](C)[C@@H](OC)CN(C)C(=O)c2cc(NC(=O)CC(F)(F)F)ccc2OC[C@H]1C | . | . | 5 | . | .
CCOC(=O)C1=C(C)NC2=C(C(=O)CCC2)C1c1cn(Cc2ccc(Cl)cc2Cl)nc1-c1ccccc1 (centres undefined) | 0 | 88 | . | -2 | 25*
C[C@H]1CN([C@@H](C)CO)C(=O)c2cc(NS(=O)(=O)c3cn(C)cn3)ccc2O[C@@H]1CN(C)C(=O)Nc1ccc(C(F)(F)F)cc1 | . | . | 3 | -10 | .
COC(=O)C1=C(C)N(c2ccccc2)/C(=C/c2cccs2)C1=O | -2 | 102 | . | 2 | -18
Cc1cc([N+](=O)[O-])ccc1NC(=O)c1sc2ncn(CC(=O)N3CCOCC3)c(=O)c2c1C | 0 | 105 | 6 | . | 8
CCOC(=O)C1=NN(C(=O)Nc2cccc(C(F)(F)F)c2)C2C(=O)N(c3cccc(C(F)(F)F)c3)C(=O)C12 (centres undefined) | 2 | 101 | 100* | -9 | 3
CCOc1ccc(-c2cc(C(=O)Nc3ccc4c(c3)OCCO4)c3ccccc3n2)cc1 | -2 | 91 | . | -5 | 56*
CCOC(=O)C(NC(C)=O)C(=O)Nc1ccc(C(C)C)cc1 (centres undefined) | 0 | 97 | 4 | 6 | 26*
Cc1ccc(S(=O)(=O)N(C)C[C@@H]2Oc3ccc(NC(=O)c4ccncc4)cc3CC(=O)N([C@@H](C)CO)C[C@@H]2C)cc1 | . | . | -15 | -8 | .
CC(C)(C)c1nc(SCC(=O)NCc2ccco2)c2ccccc2n1 | 1 | 95 | . | 4 | 26*
COc1ccc(-c2csc(N)n2)cc1 | -2 | 100 | 7 | 7 | 31*
O=C(NC[C@@H]1[C@@H](c2ccccc2)[C@@H](CO)N1Cc1ccccn1)NC1CCCC1 | . | . | -11 | . | .
Cc1cc(C)n(-c2nc(C)nc(NCc3ccccc3)n2)n1 | 1 | 90 | . | -5 | 0
CN1C(=O)/C(=C/c2ccc3c(c2)OCO3)N=C1c1ccccc1 | -1 | 96 | 40* | -9 | 133
COc1ccc(Cl)cc1S(=O)(=O)N1CCN(c2ccc(F)cc2)CC1 | 0 | 102 | . | 3 | 29*

Source: PubChem
